From PubChem
12-LOX inh: ALOX12 (human) lipoxygenase inhibition; Potency, µM (doses to about 108 µM), for inactives: at the highest dose activity change, negative = inhibition, actives largely listed as inhibitors; purified 12hLO, xylenol orange hydroperoxide absorbance; 580,000 compounds, 1.1% hits; AID 1671190; P18054; further: on the % scale 0 is the no-effect control and ±100 the full control effect
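Purified human 12hLO (150 nM final) in 25 mM Hepes, 0.01% Triton X-100, pH 7.0 was preincubated 15 min at room temperature with compound. Then 40 uM arachidonic acid was added, 30 min. Hydroperoxide was read by Fe-XO absorbance ratio 573/405 nm.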
HP1b binding inh: inhibitors of HP1-beta chromodomain binding to methylated histone tails; P83916; AlphaScreen HP1-beta / biotin-H3K9me3 peptide binding; Potency, µM (titrated, usually from 114 µM), without a hit: at the top dose activity change, negative = inhibition, most hits filed as inhibitors; 390,000 compounds, 0.56% hits; AID 540317; further: nearly all actives have a fitted effect of over 70% in size
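AlphaScreen: HP1-beta (50 nM) preformed 30 min with biotin-H3(1-18)K9me3 peptide (50 nM) in PBS pH 7.4, 0.01% Tween-20. Compound added for 30 min at RT, then streptavidin donor/nickel chelate acceptor beads (10 ug/mL) for 30 min.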
Sfp inh: blocks B. subtilis Sfp PPTase activity; Potency, µM, for the others: largest response in the series, negative = inhibition, most hits filed as inhibitors; AID 1490; 310,000 compounds, 3.5% hits; Biochemical Sfp PPTase activity, qHTS;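 further: the enzyme is Sfp with the accession as filed and its product quenches rhodamine fluorescence; 0% = enzyme reaction without inhibitor and -100% = no enzyme wells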
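Compounds were incubated with enzyme (final 15 nM) for 15 min at room temperature before substrate addition started the reaction. Fluorescence at 525 nm excitation, 598 nm emission was recorded immediately and after 30 minutes.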
BAZ2B inh: inhibitors of human BAZ2B bromodomain. Q9UIF8. AlphaScreen BAZ2B-H3K14Ac peptide displacement. Potency, µM (top dose mostly 114 µM), inactives show top-dose activity change, negative = inhibition, actives largely listed as inhibitors. 360,000 compounds, 4.4% hits. AID 504333; further: on the % scale 0 is the no-effect control and ±100 the full control effect; nearly all actives have a fitted effect of over 60% in size
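In this displacement format the biotinylated H3(5-23) peptide acetylated at Lys14 serves as ligand at 50 nM, with BAZ2B at 50 nM in PBS pH 7.4 containing 0.01% Tween-20. Donor and acceptor beads are 10 ug/mL final.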
JMJD2A Tudor: JMJD2A Tudor domain (human) inhibition; AlphaScreen JMJD2A-Tudor / H3K4me3 peptide binding; AID 504339; 390,000 compounds, 4.4% hits; O75164; Potency, µM (top dose mostly 114 µM), for inactives: top-dose activity change, negative = inhibition, most hits filed as inhibitors; further: on the % scale 0 is the no-effect control and ±100 the full control effect; nearly all actives have a fitted effect of over 50% in size
Target sequence (O75164 whole entry, looked up, the tested form may be a part): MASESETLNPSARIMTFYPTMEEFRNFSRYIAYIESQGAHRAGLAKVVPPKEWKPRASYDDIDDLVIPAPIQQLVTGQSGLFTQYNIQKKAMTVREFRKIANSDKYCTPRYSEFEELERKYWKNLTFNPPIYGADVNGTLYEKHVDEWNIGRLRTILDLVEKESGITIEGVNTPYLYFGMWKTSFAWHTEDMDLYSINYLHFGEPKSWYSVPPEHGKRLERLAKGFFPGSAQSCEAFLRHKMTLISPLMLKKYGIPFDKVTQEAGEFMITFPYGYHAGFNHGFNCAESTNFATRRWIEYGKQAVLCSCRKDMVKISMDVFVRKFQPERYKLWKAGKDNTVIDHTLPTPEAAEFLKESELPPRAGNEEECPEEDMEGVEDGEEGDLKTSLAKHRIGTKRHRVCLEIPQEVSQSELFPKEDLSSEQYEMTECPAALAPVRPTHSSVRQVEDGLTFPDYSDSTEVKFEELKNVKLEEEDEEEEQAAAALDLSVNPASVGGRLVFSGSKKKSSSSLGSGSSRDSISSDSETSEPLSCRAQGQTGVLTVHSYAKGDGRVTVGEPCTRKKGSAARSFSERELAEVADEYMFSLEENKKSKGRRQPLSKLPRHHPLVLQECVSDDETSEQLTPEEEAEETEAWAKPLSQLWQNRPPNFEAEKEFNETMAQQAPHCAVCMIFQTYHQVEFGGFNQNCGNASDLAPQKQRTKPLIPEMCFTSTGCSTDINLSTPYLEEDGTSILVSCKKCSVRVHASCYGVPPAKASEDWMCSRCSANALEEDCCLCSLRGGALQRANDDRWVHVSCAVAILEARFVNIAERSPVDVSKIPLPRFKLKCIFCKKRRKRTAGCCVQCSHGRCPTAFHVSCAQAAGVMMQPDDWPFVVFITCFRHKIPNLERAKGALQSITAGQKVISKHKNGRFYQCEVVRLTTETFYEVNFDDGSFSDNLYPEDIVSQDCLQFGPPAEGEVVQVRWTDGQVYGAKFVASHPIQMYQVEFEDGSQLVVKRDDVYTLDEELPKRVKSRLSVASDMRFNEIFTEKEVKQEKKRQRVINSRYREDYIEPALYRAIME
G9a inh: G9a (human) methyltransferase inhibition. Q96KQ7. G9a H3K9 monomethylation, AlphaScreen, 2 h. Potency, µM (doses to about 102 µM), for the others: at the highest dose activity, negative = inhibition, hits mostly inhibitors. 350,000 compounds, 8.8% hits. AID 504332; further: on the % scale 0 is the no-effect control and ±100 the full control effect; nearly all actives have a fitted effect of over 75% in size
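Readings reflect AlphaScreen signal from monomethyl-H3K9 antibody detection. HMT at 20 nM; substrate b-H3K9 500 nM; cofactor SAM 20 uM; 2 h RT reaction; compounds tested as titrations in qHTS with 15 min preincubation.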
An asterisk follows results filed as active; i = inactive; u = inconclusive; x = no result shown; ! = not active in a repeat; [ ] = dose if it differs, or a comment. Sampled rows, rich in hits. Any-hit rate of the full collection: about 8.7%. The call rests on the fitted dose curve; in most records, active means well fitted curve in the direction sought with a large enough effect; inconclusive means small, poorly fitted or top-dose-only effect, or another doubt; inactive means no such curve, though single readings can be large; an effect the other way counts as inactive or inconclusive. Potency means the concentration at half of the fitted maximal effect.

SMILES	12-LOX inh	HP1b binding inh	Sfp inh	BAZ2B inh	JMJD2A Tudor	G9a inh
Cc1ccc(NC(=O)CN(C)C(=O)c2ccc(S(=O)(=O)N(C)c3ccccc3)cc2)cc1	u	24.5%	3.9%	-8.7%	-6.2%	56.2µM*
Cc1cc(NC2=CC(=O)C(=O)c3ccccc32)no1	39.8µM*	3.1%	x	x	-17.4%	x
CCOC(=O)C1CCCN(Cc2ccc3c(c2)OCO3)C1 (stereo not drawn)	u	25.1µM*	-19.3%	50.1µM*	2.51µM*	8.91µM*
O=S(=O)(O)CCl	-13.6%	x	x	x	x	x
CCc1ccc(NC(=O)OCC(C)C)cc1	24.1%	x	x	x	x	x
CN(C)C(=O)c1cccnc1OC1CCN(S(=O)(=O)c2cccc(C(F)(F)F)c2)C1 (stereo not drawn)	-3.6%	x	x	x	x	x
O=c1[nH]c(Cc2ccccn2)nc2scc(-c3ccc(Cl)cc3)c12	u	43.2%	-25.7%	2.6%	-24.3%	39.8µM*
CCCCn1c(SCC(=O)c2ccc3c(c2)OCCO3)nnc1-c1ccoc1C	14.6%	-3.5%	-12.8%	89.1µM*	u	u
COc1ccc(N2CC(c3noc(-c4ccc5c(c4)OCO5)n3)CC2=O)cc1 (stereo not drawn)	-2.1%	x	x	x	x	x
Cc1cc(=O)[nH]c(NN=C2C3CC4CC(C3)CC2C4)n1	-3.4%	43.0%	44.7µM*	8.1%	u	2.51µM*
C/C(=N\Nc1cccc(Cl)c1)C1(C)N(O)C(C)(C)C(c2ccco2)=[N+]1[O-] (stereo not drawn)	u	27.9%	7.8%	-34.0%	-26.5%	44.7µM*
CCOc1ccc(NC(=O)CN2C(=O)NC(c3ccccc3OCC)C3=C2COC3=O)cc1 (stereo not drawn)	17.1%	x	x	x	x	x
CCCC(=O)Nc1nnc(SCC(=O)N2CCCCC2)s1	u	u	-10.6%	3.4%	70.8µM*	17.8µM*
CC1CCCCN1CC(O)COc1ccc(OCC(O)CN2CCCCC2C)cc1 (stereo not drawn)	13.3%	18.6%	5.5%	4.0%	-7.2%	x
Nc1c(Cl)cc(C2=NCCn3c2c2ccc(C(F)(F)F)cc2[n+]3[O-])cc1Cl	-12.6%	17.5%	x	u	4.47µM*	u
COc1cc(/C=N/n2nnnc2Nc2ccccc2)cc(OC)c1OC	x	7.5%	12.9%	9.0%	-17.0%	-12.6%[59 µM]
O=C(NCc1ccccn1)c1coc(=O)c(Br)c1	78.6%	24.9%	u	17.8µM*	u	u
O=C(CNC(=O)c1ccccc1)OC(C(=O)c1ccccc1)c1ccccc1 (stereo not drawn)	-17.8%	55.0%	-0.5%	-7.4%	-4.1%	22.5%[59 µM]
O=S(=O)(c1ccc(F)cc1)N1CCN(CC2CC3C=CC2C3)CC1 (stereo not drawn)	u	u	-27.3%	50.1µM*	11.2µM*	22.4µM*
CSCc1noc(Cn2nc(-c3ccccc3)c3ccccc3c2=O)n1	35.9%	x	x	x	x	x
COc1ccc(Br)cc1CNC(C)c1ccccc1 (stereo not drawn)	10.8%	39.6%	9.4%	-3.3%	-25.0%	-10.4%[59 µM]
CC(C)c1ccc(C2(C)NC(=O)N(C(C)C(=O)Nc3ccc(N4CCOCC4)cc3)C2=O)cc1 (stereo not drawn)	1.1%	36.2%	x	-31.7%	-24.7%	56.2µM*
N#Cc1c(SCc2c(Cl)cccc2Cl)nc(N)[nH]c1=S	31.6µM*	19.9%	x	u	-24.2%	41.2%[12.7 µM]
O=C(Nc1cccnc1)c1ccc2c(c1)OCCN(c1cccc(OC(F)(F)F)c1)C2	72.2%[176 µM]	x	x	x	x	x
CN(C)CCCNc1cc(C(C)(C)C)nc2c(-c3ccccc3)cnn12	-3.5%	10.0%	50.1µM*	-8.7%	-18.6%	x
SMILES	12-LOX inh	HP1b binding inh	Sfp inh	BAZ2B inh	JMJD2A Tudor	G9a inh
COc1cc(CNc2ccc3[nH]c(=O)[nH]c3c2)ccc1OCc1ccccc1	-8.3%	5.0%	-13.6%	u	-29.6%	31.6µM*
O=C(CCCCCBr)N1CCC(CC2CC(c3cccc(Br)c3)=NO2)(C(=O)NCC2CCCCC2)CC1 (stereo not drawn)	u	12.8%	-9.9%	-24.8%[57.1 µM]	u	50.1µM*
COc1ccc(-c2cc(C[C@@H]3CC[C@H](O)[C@@H](CNC(=O)N4CCOCC4)O3)no2)cc1	-10.0%[176 µM]	x	x	x	x	x
O=c1[nH]c2cc3c(cc2cc1C(c1nnnn1CC1CCCO1)N1CCCCCC1)OCCO3 (stereo not drawn)	-4.6%	20.3%	1.0%	u	-14.2%	11.2µM*
CCN1CCCC1=O	u	x	6.3%	x	x	19.3%[59 µM]
COc1cc(CC(CC(=O)O)CC(C)OCc2ccccc2)cc(OC)c1 (stereo not drawn)	-2.3%	22.7%	6.1%	10.7%	13.8%	1.41µM*
Cc1cc(C)cc(OCC(=O)NNC(=S)NC(=O)C2CC2)c1	0.0%	25.1%	24.5%	4.2%	-33.8%	20µM*
CN(C)c1cc[n+](CC(=O)Nc2ccccc2C(F)(F)F)cc1	u	31.2%	2.4%	3.5%	-5.5%	-0.8%[0.501 µM]
CCCCC1=CC2=CC(=O)C(C)(OC(=O)CC)C(=O)C2=CO1 (stereo not drawn)	35.5µM*	u	9.9%	x	u	x
CN1CCN(c2ccc3c(c2)C2CC3CCN2C(=O)OCc2ccccc2)CC1 (stereo not drawn)	u	-9.3%	x	x	u	x
O=C(C[C@H]1C[C@H](C(=O)N2CCOCC2)[C@@]2(CCC3CCCC3)c3[nH]c4cc(-c5ccco5)ccc4c3CCN2C1=O)NCCN1CCOCC1	44.7µM*	u	x	x	-26.1%	x
COc1ccc(CCNC(=O)COc2ccc(S(=O)(=O)N3CCCC3)cc2)cc1	-5.0%	29.3%	2.3%	-9.3%	6.3%	x
O=C(CCl)NC1CCCc2ccccc21 (stereo not drawn)	0.0%	-11.3%	5.0%	3.9%	50.1µM*	6.1%
Cc1ncsc1CN1CC[C@@H]2C(=O)NCCCCCCN(Cc3ccncc3)[C@@H]2C1	203.7%	x	x	x	x	x
Cc1ccccc1OCc1nc(-c2ccccc2OCC(=O)N2CCC(C)CC2)no1	-6.6%	x	x	x	x	x
CC1CCN(C(=O)CSc2nnc(NC(=O)Nc3ccccc3)s2)CC1	u	54.9%	x	-3.4%	-22.1%	12.6µM*
COc1ccc(C)cc1-n1cnnn1	0.0%	8.0%	-3.8%	3.6%	-18.2%	x
Cc1cccc(C(=O)NCC(=O)N2CCCCCCNC(=O)CC2c2ccccc2)c1 (stereo not drawn)	26.6%	x	x	x	x	x
CSc1nc2ccc(Nc3nc(N4CCOCC4)nc(N4CCOCC4)n3)cc2s1	0.0%	2.7%	-16.2%	1.2%	-35.8%	15.8µM*
COc1cc(-c2ccnc(-c3nnc(C)n3Cc3ccncc3)c2)ccn1	20.7%[176 µM]	x	x	x	x	x
O=C(NCCc1c[nH]c2ccccc12)c1c(OCC2CC2)cc(=O)n2c1CCOCC2	7.3%	x	x	x	x	x
COc1ccc(-c2noc(CCC(=O)Nc3ccn(C)n3)n2)cc1OC	8.2%	x	x	x	x	x
CN(C)c1cccc(C(=O)N/N=C/c2ccoc2)c1	339.2%	-6.8%	x	x	-22.4%	x
Cc1ccc(NC(=S)/C(=C(\[O-])c2ccc(Cl)s2)[n+]2cccc(CO)c2)cc1C	-28.6%	u	25.1µM*	12.4%	50.1µM*	44.7µM*
CCCn1c(=O)n(CCC(=O)Nc2c(C)cccc2C)c2ccccc21	-17.8%	x	x	x	x	x
CCCCCC(O)CCc1n[nH]c(=S)n1-c1ccccc1 (stereo not drawn)	u	13.2%	-5.1%	5.4%[57.1 µM]	20µM*	8.91µM*
